Molecules are shown by their SMILES. This is part of a sample that, as a whole, favours compounds with a hit. Of some 83,000 tested, about 20% had one in any assay.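 Plates (96-well) were seeded with cells, treated with compound at one concentration, and incubated for 48 hours before percent growth was determined.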 Values without a mark were called inactive. The source made the active and inactive calls. How the source made its calls: active means growth percent below 10; inactive means the rest.

Among the test systems are NCI-H23 lung; NCI-H226 lung; NCI-H322M lung; HOP-62 NSCLC; NCI-H460 lung; HOP-92 NSCLC; NCI-H522 lung; A549/ATCC NSCLC; 786-0 renal; COLO 205 colon; DU-145 prostate; K-562 leukemia; MALME-3M melanoma; MDA-MB-231 breast; RXF 393 renal; SF-268 CNS; SF-295 CNS; SF-539 CNS; M14 melanoma.
What all share (assay): NCI-60 one-dose screen, 48 h (100 = growth as untreated, 0 = no growth, -100 = all killed)
What all share (conditions): 10 µM unless noted

Turning to `C=C1C(=O)O[C@H]2[C@H]1CC/C(COC(=O)NCCc1cccc(OC)c1)=C\CC[C@@]1(C)O[C@@H]21`, the growth with NCI-H23 lung is 75.1%; in the assay with NCI-H226 lung it was 41.3%; in the assay with NCI-H322M lung, 91.7%; in the assay on HOP-62 NSCLC, 66.6%; in the assay with NCI-H460 lung, 74.5%; in the assay with HOP-92 NSCLC it was 44%. Besides, the growth in the assay on NCI-H522 lung is -30.8% (active); in the assay on A549/ATCC NSCLC, 79.2%; in the assay on 786-0 renal, 5.24% (active); in the assay on COLO 205 colon it was -35.3% (active); in the assay on DU-145 prostate it was 16.5%; in the assay on K-562 leukemia, 11.5%. Also, the growth with MALME-3M melanoma was 85.3%; in the assay on MDA-MB-231 breast, 29.4%; in the assay on RXF 393 renal, -2.81% (active); in the assay on SF-268 CNS it was 55.4%; in the assay with SF-295 CNS it was 89.2%; with SF-539 CNS, 38.9%. For the same compound, in the assay on M14 melanoma, the growth was 29.9%.

Turning to `CC(C)N(Cc1ccc(CN(C(=O)CCl)C(C)C)cc1)C(=O)CCl`, the growth in the assay with NCI-H23 lung was 19.8%; in the assay with NCI-H226 lung it was -2.93% (active); in the assay with NCI-H322M lung it was 94.6%; in the assay on HOP-62 NSCLC, -27.7% (active); with NCI-H460 lung it was 35.8%; in the assay on HOP-92 NSCLC, -65.4% (active). The growth was -75.6% (active) in the assay with NCI-H522 lung; 57.4% in the assay with A549/ATCC NSCLC; -85.1% (active) with 786-0 renal; -54.3% (active) with COLO 205 colon; 12% with DU-145 prostate; 14% in the assay on K-562 leukemia. For the same compound, the growth is -63.2% (active) in the assay on MALME-3M melanoma; -2.71% (active) in the assay with MDA-MB-231 breast; 45.6% with RXF 393 renal; -50.7% (active) with SF-268 CNS; 28.2% in the assay on SF-295 CNS; -84% (active) in the assay on SF-539 CNS. Also, the growth with M14 melanoma was 1.15% (active).

In the case of `O=C(OCCCCOC(=O)n1cnc2ccccc21)n1cnc2ccccc21`, the growth in the assay on NCI-H23 lung was 99.7%; in the assay on NCI-H226 lung it was 97.4%; with NCI-H322M lung, 105%; in the assay on HOP-62 NSCLC, 98.3%; with NCI-H460 lung it was 103%; in the assay on HOP-92 NSCLC it was 88.8%. Further, the growth in the assay with NCI-H522 lung is 91.3%; in the assay on A549/ATCC NSCLC, 92.5%; with 786-0 renal it was 105%; in the assay on COLO 205 colon, 103%; in the assay with DU-145 prostate, 105%; in the assay with K-562 leukemia it was 101%. Also, the growth in the assay with MALME-3M melanoma is 101%; in the assay with MDA-MB-231 breast it was 94.7%; with RXF 393 renal it was 107%; in the assay on SF-268 CNS, 98.8%; in the assay on SF-295 CNS, 98.3%; with SF-539 CNS, 102%. Further, the growth in the assay on M14 melanoma is 102%.

For `CCOc1ccc(/C=C/C=N/NC(N)=S)cc1`, the growth with NCI-H23 lung is 78.7%; in the assay on NCI-H226 lung it was 119%; in the assay on NCI-H322M lung, 91.7%; in the assay with HOP-62 NSCLC, 106%; with NCI-H460 lung, 96%; in the assay with HOP-92 NSCLC, 89.3%. Besides, the growth was 37.3% in the assay with NCI-H522 lung; 86.1% in the assay with A549/ATCC NSCLC; 56% in the assay with 786-0 renal; 84.5% in the assay on COLO 205 colon; 92.9% in the assay with DU-145 prostate; 56% in the assay with K-562 leukemia. Also, the growth in the assay with MALME-3M melanoma was 82%; with MDA-MB-231 breast it was 66.6%; in the assay with RXF 393 renal it was -0.439% (active); in the assay with SF-268 CNS, 92.1%; in the assay on SF-295 CNS, 96.7%; in the assay with SF-539 CNS, 74.3%. The growth with M14 melanoma was 95.7%.

For the compound `COc1ncc(-c2ccc3ncnc(Nc4cccc(Cl)c4)c3c2)cc1NS(=O)(=O)CCN1CCOCC1`, the growth in the assay with NCI-H23 lung was 21.4%; with NCI-H226 lung, 22.3%; in the assay with NCI-H322M lung, -17.1% (active); with HOP-62 NSCLC it was 17.5%; in the assay on NCI-H460 lung, 10.3%; in the assay on HOP-92 NSCLC, -26.3% (active). Further, the growth with NCI-H522 lung is 14%; in the assay on A549/ATCC NSCLC, -4.57% (active); in the assay on 786-0 renal, 10.5%; with COLO 205 colon it was -6.87% (active); in the assay with DU-145 prostate, 18.6%; in the assay on K-562 leukemia, 45.8%. The growth was -19.8% (active) in the assay with MALME-3M melanoma; 16.4% with MDA-MB-231 breast; -30.7% (active) in the assay on RXF 393 renal; 23% in the assay with SF-268 CNS; -24.1% (active) in the assay with SF-295 CNS; -18.9% (active) in the assay on SF-539 CNS. Further, the growth with M14 melanoma was 18.1%.

As to `CC(=O)/C=C/c1cc2cc(Cl)ccc2[nH]c1=O`, the growth in the assay with NCI-H23 lung is 87.5%; with NCI-H226 lung, 85.1%; in the assay with NCI-H322M lung it was 90.5%; with HOP-62 NSCLC it was 68%; in the assay with NCI-H460 lung it was 78.5%; with HOP-92 NSCLC it was 94.5%. The growth in the assay on NCI-H522 lung is 75.2%; in the assay on A549/ATCC NSCLC it was 85.2%; with 786-0 renal, 74.5%; in the assay with COLO 205 colon it was 98.8%; with DU-145 prostate it was 69.8%; with K-562 leukemia, 50.5%. For the same compound, the growth in the assay on MALME-3M melanoma was 97.2%; in the assay on MDA-MB-231 breast it was 84%; in the assay with RXF 393 renal it was 79.1%; in the assay with SF-268 CNS it was 81.2%; with SF-295 CNS, 96.9%; in the assay with SF-539 CNS, 85.4%. Further, the growth with M14 melanoma was 91.2%.

For `O=C1NC(Cc2c[nH]c3ccccc23)C(=O)N1Cc1ccc(Cl)cc1` (configuration not stated), the growth in the assay on NCI-H23 lung was 107%; in the assay with NCI-H226 lung it was 95.5%; with NCI-H322M lung it was 104%; with HOP-62 NSCLC, 103%; in the assay on NCI-H460 lung, 110%; in the assay with HOP-92 NSCLC it was 85.8%. The growth with NCI-H522 lung was 86.7%; in the assay with A549/ATCC NSCLC it was 105%; in the assay on 786-0 renal, 110%; in the assay on COLO 205 colon, 96.9%; with DU-145 prostate, 116%; with K-562 leukemia, 83.9%. Further, the growth was 105% in the assay on MALME-3M melanoma; 101% in the assay on MDA-MB-231 breast; 116% in the assay on RXF 393 renal; 106% in the assay on SF-268 CNS; 82.3% in the assay with SF-295 CNS; 106% in the assay with SF-539 CNS. Moreover, the growth in the assay with M14 melanoma is 110%.

For `COc1cc(C(=O)N2CCN(C(=O)c3ccco3)CC2)c(N)cc1OCc1ccccc1`, the growth was 111% in the assay on NCI-H23 lung; 88.4% with NCI-H226 lung; 91.3% in the assay with NCI-H322M lung; 94.6% in the assay with HOP-62 NSCLC; 113% with NCI-H460 lung; 61% with HOP-92 NSCLC. Moreover, the growth was 84.4% with NCI-H522 lung; 93.3% in the assay on A549/ATCC NSCLC; 95.6% with 786-0 renal; 125% in the assay on COLO 205 colon; 115% in the assay on DU-145 prostate; 85.3% in the assay with K-562 leukemia. Moreover, the growth in the assay with MALME-3M melanoma was 107%; in the assay on MDA-MB-231 breast it was 101%; with RXF 393 renal it was 89.9%; in the assay on SF-268 CNS, 108%; in the assay on SF-295 CNS, 115%; in the assay on SF-539 CNS it was 98.2%. Moreover, the growth in the assay with M14 melanoma was 102%.

The values above are taken from PubChem BioAssay (NCI).
